# Measured values taken from a collection of fitness landscapes (doi:10.1016/j.celrep.2020.107928).
# Over roughly 81,000 sequences, “one-hybrid fitness for binding NBS DNA” has its median near -0.1; the highest 2% begin near 0.36. The entries come from a sample that favours the highest values as a whole.
# B1: Caulobacter ParB omega fusion; a variant is named by its letters at X, in order, B8GW30 (parent)
# chain: MESVVVGEPGMSEGRRGLGRGLSALLGEVDAAPAQAPGEQLGGSREAPIEILQRNPDQPRRTFREEDLEDLSNSIREKGVLQPILVRPSPDTAGEYQIVAGERAWRAAQRAGLKTVPIMVRELDDLAVLEIGIIENVQRADLNVLEEALSYKVLMEKFERTQENIAQTIGKSXSHVANXMRLLXLPDEVQSYLVSGELTAXHARAIAAAADPVALAKQIIEGGLSVRETEALARKAPNLSAGKSKGGRPPRVKDTDTQALESDLSSVLGLDVSIDHRGSTGTLTITYATLEQLDDLCNRLTRGI
# Variants of: B1
# Test: one-hybrid fitness for binding NBS DNA (the Noc-binding site; scaled: cognate 1, non-cognate 0); higher = stronger binding
# Conditions: with NBS DNA site
# Method in brief: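 Pre- and post-selection plasmids were Illumina-sequenced, three replicate libraries were pooled, and any variant with under 10 reads was removed. The libraries were Caulobacter ParB with four specificity codons randomised, selected in E. coli USO through a HIS3 reporter whose site is 19 bp from the promoter. Cells grew 48 hours at 37°C on M9 without histidine, with 0.1 mM IPTG and 5 mM 3-AT. Fitness is the log change in variant-to-wild-type read ratio, rescaled against cognate and non-cognate.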
row,Variant,one-hybrid fitness for binding NBS DNA
1,RQFK,≤ 0.2
2,VLYA,≤ 0.2
3,QHGK,≤ 0.2
4,IVPF,≤ 0.2
5,PKES,≤ 0.2
6,VFPS,≤ 0.2
7,FLQS,≤ 0.2
8,QVPL,≤ 0.2
9,LTRI,≤ 0.2
10,GFGY,≤ 0.2
11,SVNC,≤ 0.2
12,RLRA,0.295
13,RRHA,0.66
14,RCCA,0.268
15,RRCA,0.584
16,RCWA,≤ 0.2
17,RPCA,≤ 0.2
18,RPWA,≤ 0.2
19,RRWA,0.546
20,RCHA,0.307
21,RSHA,≤ 0.2
22,RARA,0.309
23,RRRA,0.671
24,PPGV,≤ 0.2

row,Variant,one-hybrid fitness for binding NBS DNA
1,IQLC,≤ 0.2
2,EVWT,≤ 0.2
3,YTCT,≤ 0.2
4,YRGS,≤ 0.2
5,DVKL,≤ 0.2
6,HVRW,≤ 0.2
7,NNGC,≤ 0.2
8,KTNT,0.226
9,RRQA,0.695
10,RRPA,0.282
11,RCLA,≤ 0.2
12,RCIA,≤ 0.2
13,RRLA,0.584
14,RPMA,≤ 0.2
15,RRIA,0.552
16,RRMA,0.591
17,RCQA,0.238
18,RSQA,≤ 0.2
19,RSLA,≤ 0.2
20,RCMA,≤ 0.2
21,APCY,≤ 0.2
22,TLCF,≤ 0.2
23,NTLF,≤ 0.2
24,CLPC,≤ 0.2

row,Variant,one-hybrid fitness for binding NBS DNA
1,DMHR,≤ 0.2
2,GSQM,≤ 0.2
3,RREA,0.44
4,RSEA,≤ 0.2
5,RCEA,≤ 0.2
6,STQW,≤ 0.2
7,SNSF,≤ 0.2
8,WTSV,≤ 0.2
9,QTWQ,≤ 0.2
10,QTKQ,0.568
11,QTIQ,≤ 0.2
12,QTVQ,0.534
13,YDNH,≤ 0.2
14,MVEY,≤ 0.2
15,KRFS,0.358
16,KRYS,0.447
17,KRRH,0.422
18,KRHN,≤ 0.2
19,KRIS,0.308
20,KRHD,≤ 0.2
21,KRES,0.264
22,KRDH,≤ 0.2
23,KRAS,0.409
24,KRHS,0.464

row,Variant,one-hybrid fitness for binding NBS DNA
1,KRAD,≤ 0.2
2,KRRP,≤ 0.2
3,GYTL,≤ 0.2
4,SSDL,≤ 0.2
5,SLMH,≤ 0.2
6,HKYA,≤ 0.2
7,YCMR,≤ 0.2
8,HEIR,≤ 0.2
9,KRQN,≤ 0.2
10,KRSS,0.421
11,KRRS,0.549
12,KRSH,0.205
13,KRNS,0.453
14,KRNH,0.265
15,KCRS,0.216
16,KRRN,0.217
17,KRQS,0.443
18,KRQH,0.221
19,KRDS,0.28
20,KRSN,≤ 0.2
21,VPML,≤ 0.2
22,PIAK,≤ 0.2
23,QDVN,≤ 0.2
24,APGE,≤ 0.2

row,Variant,one-hybrid fitness for binding NBS DNA
1,GIHG,≤ 0.2
2,KCYL,≤ 0.2
3,KRWH,≤ 0.2
4,KRCH,≤ 0.2
5,KRCN,≤ 0.2
6,KRWN,≤ 0.2
7,KRWS,0.436
8,KRCS,0.387
9,WTHQ,≤ 0.2
10,AAML,≤ 0.2
11,VNPF,≤ 0.2
12,GHPM,≤ 0.2
13,CVHG,≤ 0.2
14,RNRP,≤ 0.2
15,RNYT,≤ 0.2
16,RNRS,0.491
17,RNRT,0.391
18,RNDT,≤ 0.2
19,RNVT,≤ 0.2
20,RNYS,≤ 0.2
21,RNKT,0.46
22,RNKD,≤ 0.2
23,YKHS,≤ 0.2
24,KGVE,≤ 0.2

row,Variant,one-hybrid fitness for binding NBS DNA
1,RMGP,≤ 0.2
2,RIGS,0.369
3,RMGD,≤ 0.2
4,RIGP,≤ 0.2
5,RMGS,0.461
6,RSGD,≤ 0.2
7,RLGD,≤ 0.2
8,RLGS,0.419
9,RLGP,≤ 0.2
10,RSGN,≤ 0.2
11,RIGN,≤ 0.2
12,RSGS,0.419
13,CRQG,≤ 0.2
14,LDLL,≤ 0.2
15,AGNM,≤ 0.2
16,AITP,≤ 0.2
17,AYSK,≤ 0.2
18,DEHT,≤ 0.2
19,IPES,≤ 0.2
20,ERQV,≤ 0.2
21,QYAC,≤ 0.2
22,KLFS,≤ 0.2
23,RHER,0.235
24,EADR,≤ 0.2

row,Variant,one-hybrid fitness for binding NBS DNA
1,KFKV,≤ 0.2
2,RHGN,≤ 0.2
3,RHGS,0.368
4,RTGS,0.491
5,RHGD,≤ 0.2
6,RKGD,≤ 0.2
7,RAGS,0.466
8,RTGD,≤ 0.2
9,RKGS,0.576
10,RAGN,≤ 0.2
11,RTGN,≤ 0.2
12,RKGN,≤ 0.2
13,RAGD,≤ 0.2
14,LATQ,≤ 0.2
15,NNCL,≤ 0.2
16,PCCV,≤ 0.2
17,VENS,≤ 0.2
18,FMGS,≤ 0.2
19,DHPH,≤ 0.2
20,KDLT,≤ 0.2
21,ENHG,≤ 0.2
22,NCII,≤ 0.2
23,SQRK,≤ 0.2
24,MVPG,≤ 0.2

row,Variant,one-hybrid fitness for binding NBS DNA
1,RFGS,≤ 0.2
2,RCGS,0.482
3,RPGS,≤ 0.2
4,GNMC,≤ 0.2
5,FFRR,≤ 0.2
6,NETT,≤ 0.2
7,VRVR,≤ 0.2
8,VCRR,0.246
9,VCNR,≤ 0.2
10,VRDR,≤ 0.2
11,VCKR,0.228
12,VRNR,0.368
13,VRYR,0.239
14,VRRR,0.624
15,VRKR,0.62
16,TYNY,≤ 0.2
17,VWLM,≤ 0.2
18,RPGK,≤ 0.2
19,RSHN,≤ 0.2
20,RCHR,0.586
21,RFHR,0.305
22,RSHD,≤ 0.2
23,RSHR,0.476
24,RPHR,≤ 0.2

row,Variant,one-hybrid fitness for binding NBS DNA
1,LSID,≤ 0.2
2,YTWT,≤ 0.2
3,SVNS,≤ 0.2
4,PHLC,≤ 0.2
5,NPYT,≤ 0.2
6,QAQR,0.506
7,QAQN,≤ 0.2
8,QSQN,≤ 0.2
9,QTQR,0.757
10,QSQH,0.246
11,QIQR,0.39
12,QTQH,0.346
13,QTQD,≤ 0.2
14,QAQP,≤ 0.2
15,QIQN,≤ 0.2
16,QIQD,≤ 0.2
17,QSQR,0.535
18,SVRD,≤ 0.2
19,NSML,≤ 0.2
20,LLKM,≤ 0.2
21,MPSK,≤ 0.2
22,KHMV,≤ 0.2
23,QHQD,≤ 0.2
24,QKQG,≤ 0.2

row,Variant,one-hybrid fitness for binding NBS DNA
1,QPQR,≤ 0.2
2,QDQR,≤ 0.2
3,QGQR,≤ 0.2
4,QKQR,0.67
5,QCQR,0.612
6,QHQR,0.523
7,QKQN,≤ 0.2
8,YKRT,≤ 0.2
9,SATK,≤ 0.2
10,TSAP,≤ 0.2
11,DITY,≤ 0.2
12,QYQM,≤ 0.2
13,QYQP,≤ 0.2
14,QYQY,≤ 0.2
15,QYQS,0.373
16,QYQG,≤ 0.2
17,QYQT,0.446
18,QHTQ,≤ 0.2
19,IKPC,≤ 0.2
20,QEEP,≤ 0.2
21,QTAE,≤ 0.2
22,AHII,≤ 0.2
23,QTLG,≤ 0.2
24,QKKC,0.385

row,Variant,one-hybrid fitness for binding NBS DNA
1,QMNC,≤ 0.2
2,QKVC,≤ 0.2
3,QMVC,≤ 0.2
4,QRVC,0.314
5,QRKC,0.507
6,QLKC,0.304
7,QMKC,0.383
8,QKIC,≤ 0.2
9,QSKC,0.367
10,QSVC,≤ 0.2
11,QRIC,0.303
12,HLMG,≤ 0.2
13,TSYM,≤ 0.2
14,HDED,≤ 0.2
15,PFKY,≤ 0.2
16,LLIF,≤ 0.2
17,QCLE,≤ 0.2
18,HMAT,≤ 0.2
19,CQKM,≤ 0.2
20,RIAG,≤ 0.2
21,QTVC,≤ 0.2
22,QTPC,≤ 0.2
23,QHVC,≤ 0.2
24,QCKC,0.452

row,Variant,one-hybrid fitness for binding NBS DNA
1,QPKC,≤ 0.2
2,QHYC,≤ 0.2
3,QHKC,0.367
4,QTKC,0.53
5,QAKC,0.349
6,KAAT,≤ 0.2
7,GLAF,≤ 0.2
8,PDTG,≤ 0.2
9,GSLV,≤ 0.2
10,QKCC,≤ 0.2
11,QKIT,0.363
12,QKYT,0.511
13,QAWT,0.297
14,QKWG,≤ 0.2
15,QKWT,0.454
16,QKPT,0.306
17,QKHM,≤ 0.2
18,QKCY,≤ 0.2
19,QKHC,≤ 0.2
20,QKHT,0.549
21,QKCT,0.475
22,SRNN,≤ 0.2
23,GDKC,≤ 0.2
24,RTGY,≤ 0.2

row,Variant,one-hybrid fitness for binding NBS DNA
1,ARHT,≤ 0.2
2,RTFI,≤ 0.2
3,IIAL,≤ 0.2
4,HVSG,≤ 0.2
5,PVMQ,≤ 0.2
6,YSMW,≤ 0.2
7,LTAH,≤ 0.2
8,AHPT,≤ 0.2
9,NKRT,≤ 0.2
10,QKLT,0.464
11,QKLY,≤ 0.2
12,QKSM,≤ 0.2
13,QKGT,0.566
14,DKRT,≤ 0.2
15,QKGM,≤ 0.2
16,QKGG,≤ 0.2
17,QKRT,0.757
18,QKSG,≤ 0.2
19,QKST,0.526
